Only a selection was taken, and hits are over-represented in it overall.
aSyn UTR act = Activators working through SNCA 5'UTR binding (MLPCN); alpha-synuclein 5'UTR reporter, activators screen; 300,000 compounds, 7.1% hits; AID 1814; activity score, % (tested at 7.5 µM), hits read low; in the data active = activity score below about -60%
An asterisk follows results filed as active.

SMILES	aSyn UTR act
CCCCn1cnc2c(cnn2-c2ccc(Cl)cc2)c1=O	-109*
Cc1ccc(NC(=O)Nc2ccc(F)cc2)nc1	-108*
CCSc1ncc(/C=N/Nc2ccccc2)n1C	-109*
CCCCCCSc1ccc(-c2nc3ccccn3c2NCCCC)cc1	-113*
CC1CCN(c2c([N+](=O)[O-])nn(-c3ccc4c(c3)OCCO4)[n+]2[O-])CC1	-98*
Cc1nc2c(-c3ccccc3)c(C)nn2c(N)c1-c1ccccc1	-137*
Cc1ncc(CO)c(/C=N/N=C/c2ccccc2O)c1O	-89*
COc1ccc(-c2csc(N=C(N)N)n2)cc1	-141*
CCN/N=C(\Cc1nc2ccccc2[nH]1)c1ccccc1	-138*
COCCn1c(C)cc(C(=O)COC(=O)c2ccc(Cl)c(S(N)(=O)=O)c2)c1C	-103*
Cc1c(C(=O)NCc2ccco2)sc2nc(-c3ccccc3)cn12	-83*
O=C(NCc1ccccc1)c1c(Cl)nc(Cl)c(Cl)c1Cl	99
Cc1snc2sc(C(=O)c3ccc(F)cc3)c(N)c12	-96*
CNc1ncc(C(=O)c2ccc(Br)cc2)s1	-108*
CC(=O)Nc1cccc(C(=O)/C=C/c2ccc(F)cc2)c1	-103*
O=C(NN/C(=N/S(=O)(=O)c1ccc(Cl)cc1)c1ccccc1)c1cccc(Cl)c1	-124*
O=C(Cc1cnn(-c2ccccc2)c1)c1ccc(O)c(O)c1O	-81*
COc1ccc(OCc2cc(C(=O)NC3CCOC(C)(C)C3)no2)c2ccccc12 (stereo unspecified)	-183*
FC(F)Oc1ccc(N=C2SCC3CCCCN23)cc1 (stereo unspecified)	-206*
C=CCn1c(COc2ccc(OC)cc2)nc2ccccc21	-75*
Cc1cc2nc(-c3ccc(SCC(=O)N4CCc5ccccc54)nc3)[nH]c2cc1C	-220*
COc1cc(OC)cc(C(=O)Nc2sc3c(c2C(N)=O)CCC3)c1	-105*
Cc1ccc(C(=O)/C=C/Nc2ccc([N+](=O)[O-])cc2Br)cc1	-124*
CC(=O)c1ccc(NC(=O)CCOc2cc(C)ccc2C)cc1	-91*
COn1c(-c2ccc(Cl)cc2)nc2ccc(Cl)cc21	-114*
SMILES	aSyn UTR act
COc1cccc(NC(=O)C(=O)NCCc2ccc(F)cc2)c1	-109*
CCOC(=O)c1ccc(-c2ccc(/C=N/NC(=O)CN(c3ccccc3Cl)S(C)(=O)=O)o2)cc1	-153*
CCOC(=O)c1sc(=NC(=O)c2ccc(Cl)s2)n(C)c1C	-194*
Nc1ccc2nc(-c3ccc(N)c(Cl)c3)[nH]c2c1	-115*
OCCN=c1cc(-c2ccccc2)oc2ccc(Cl)cc12	-199*
CN1CCN(S(=O)(=O)c2ccc(Br)c3nsnc23)CC1	-70*
CN(C)c1oc(-c2ccc(OCc3ccccc3)cc2)nc1C#N	-109*
O=c1c2c3c(sc2ncn1/N=C/c1ccc([N+](=O)[O-])o1)CCCC3	-89*
O=C(NC(=S)NCCc1ccccn1)c1ccccc1	-106*
COC(=O)c1ccc(Cn2nc(C)cc2C)cc1	-71*
O=C(Nc1ccc2oc(-c3ccc(Cl)c(Cl)c3)nc2c1)c1ncn[nH]1	-168*
Nc1ccc2oc3ncccc3c(=O)c2c1	-98*
Cc1ccc(/C=C2\Sc3ccccc3C2=O)s1	-104*
Cc1cc(C)nc(-n2nc(C)c(Sc3ccc(F)cc3)c2N)n1	-182*
CCCC(=O)Nc1ccc2oc(-c3ccc(OC)c(Br)c3)nc2c1	-118*
CNS(=O)(=O)c1ccc(NC(=O)c2cc(-c3ccncc3)nc3ccc(Cl)cc23)cc1	-98*
CC(C)(C)c1cc(C(=O)NCCN2CCCC2)cc(C(C)(C)C)c1	-82*
Cc1[nH]c2ccccc2c1-c1nc2ccccc2[nH]c1=O	-63*
Cc1cc(=O)oc2cc(NC(=O)C3CCCC3)ccc12	-85*
COc1cccc(-n2ccnc2SCC(=O)Nc2nccs2)c1	-73*
O=C(N/N=C/c1ccc(-n2ccnc2)cc1)c1cccs1	-78*
Cc1ccc(NC(=O)c2ccc(C(=O)c3ccccc3)cc2)nc1	-109*
O=C1C(C=Nc2ccc(F)cc2)=C(O)c2ccccc21	-214*
COc1ccc(NC(=O)Nc2nnc(C(C)(C)C)s2)cc1	-67*
COc1ccc(-n2nc3c(N4CCC(C(=O)NCc5cccc(C)c5)CC4)nnc(C)c3c2C)cc1	70
SMILES	aSyn UTR act
Cc1cc2sc3ccccc3c(=O)c2c(C)c1O	-96*
O=C(/C=C/c1ccccc1Cl)NNC(=O)c1cccs1	-83*
Clc1c(-c2ccccc2)nc2ccccn12	-152*
COc1ccc(Oc2nc(-c3ccccn3)nc3ccccc23)cc1	-110*
c1ccc(-c2ccc(-n3ccnc3)cc2)cc1	-81*
COc1cc2c(cc1NC(=O)COC(=O)CNC(=O)c1ccccc1)oc1ccccc12	-94*
O=C(N/N=C/c1ccc(Br)o1)c1ccc2c(c1)OCCO2	-123*
Cc1ccccc1/C=C1\CCCc2ccccc2C1=O	-241*
COc1ccc(/C(N)=N/OC(=O)CCc2ccccc2)cc1	-100*
COc1ccc(-c2nc(C#N)c(NCCc3ccccc3)o2)cc1OC	-142*
CCN(CC)c1ccc2c(c1)OC(N)=C(C#N)C2c1cccnc1 (stereo unspecified)	75
Oc1csc(Cc2nc(-c3ccccc3F)cs2)n1	-169*
COc1ccc(OCCCSc2ncccn2)cc1	-168*
COc1ccccc1C(=O)Nc1sc2c(c1C(N)=O)CCCC2	-83*
Cc1cc(C)c(S(C)(=O)=O)c(S(=O)(=O)c2ccc(Cl)cc2)n1	-87*
O=C(Cn1cnc2ccccc2c1=O)c1ccc(OC(F)F)cc1	-73*
COc1ccccc1N1CCN(/N=C/c2cccc(O)c2)CC1	-111*
CCOC(=O)C1(Cc2ccccc2)CCCN(C(=O)C=C(C)C)C1 (stereo unspecified)	-137*
Cc1ccccc1Oc1ccc(Oc2ccccc2C)nn1	-136*
COc1ccc2c(Cn3cnc4cc([N+](=O)[O-])ccc4c3=O)cc(=O)oc2c1	72
COc1ccc(Nc2oc(-c3ccc(F)cc3)nc2C#N)cc1	-233*
COc1cccc(NC(=S)Nc2cccnc2)c1	-93*
N#CC1=C(N)Oc2cc(N)ccc2C1c1cc(Br)cs1 (stereo unspecified)	-75*
CC(C)c1ccc(/C=C(\c2nc3ccccc3[nH]2)S(=O)(=O)c2ccccc2)cc1	-81*
CC(/C=C/c1ccccc1F)=N\NC(=O)c1cccc(F)c1	-139*
SMILES	aSyn UTR act
COc1cc(/C=N/NC(=O)c2cccc(C)c2)ccc1OCC(=O)Nc1ccccc1	-128*
CC(On1c(-c2ccccc2)nc2ccc(Cl)cc21)C(=O)O (stereo unspecified)	-62*
COc1ccc(C(=O)Nc2cc3c(oc2=O)CCCC3=O)cc1	-69*
CCOC(=O)c1cnn2c(C)cc(-c3ccccc3)nc12	-120*
O=C(O)/C=C\C(=O)Nc1ccccc1C#Cc1ccccc1	-87*
Cc1ccc(C(=O)NC2CCC(C)CC2)s1 (stereo unspecified)	-92*
COc1c(C(=O)Nc2nccs2)ccc2ccccc12	-172*
Oc1ccc(/C=N/n2cc(-c3ccccc3)[nH]c2=S)cc1	-92*
COc1ccc(C(CC(=O)Nc2ccccn2)N2Cc3ccccc3C2=O)cc1 (stereo unspecified)	-113*
Cc1nnc2n(c1=O)N=C(c1ccc(Cl)cc1)CS2	-93*
Cc1ccc(-c2noc(CCCc3ccccc3)n2)cc1	-77*
O=C(O)c1ccc(Nc2nc(-c3ccccc3)cs2)cc1	-114*
CCOC(=O)/C=C/COc1ccccc1[N+](=O)[O-]	-70*
CCN(c1ccccc1)S(=O)(=O)c1ccc(C(=O)Nc2ccccn2)cc1	-76*
CC(C)(C)n1ncc2c(=O)n(CC(=O)c3ccc(Cl)cc3)cnc21	-197*
Cn1c(O)c(N=Nc2ccc(F)cc2)c2ccccc21	-62*

Source: PubChem BioAssay
